# Measured values reported in ChEMBL document CHEMBL3988442, “University of Dundee, Small-Polar-MMV Screening Library” (2021).
# About 13,000 (27%) of roughly 48,000 compounds showed an effect of 50% or more. This is one part of the list.
# Tested on: Wolbachia pipientis
# Assay: Anti-Wolbachia Cell-Based Screen
# Format: functional
# Design: scale not given: in the data most compounds retested in dose-response had high values
# Conditions: 5 µM
row,Structure (SMILES),Percent Effect
1,CNC(=O)C1CCN(C(=O)c2coc(COc3ccc(OC)cc3)n2)C1 (centres undefined),-10.95%
2,CC(=O)N1CCN(CCNS(=O)(=O)c2c(F)cccc2F)CC1,115.2%
3,Cc1ccc2c(c1)[C@@H](CC(=O)N1CCN(C)CC1)CCO2,86.47%
4,CN(C)C(=O)CCCn1ccc(NCc2ccc(C#N)cc2)n1,-12.19%
5,COCCN1CCC(C(=O)N(C)CCOc2ccc(C)cc2Cl)C1 (centres undefined),-22.94%
6,O=C1CCOCCN1Cc1ccc(Cl)c(F)c1,-26.47%
7,CN(CC(=O)NC(C)(C#N)C1CC1)Cc1nc2ccccc2n1C (centres undefined),-1.45%
8,CC(C)c1noc(CN2CCN(C(=O)c3ccncc3F)CC2)n1,113.2%
9,Cc1cccn2c(=O)cc(CSCC(=O)Nc3nnc(C(C)C)s3)nc12,100.1%
10,CCNc1ncc(CN(CCN(C)C)Cc2ccc(C)s2)cn1,9.658%
11,Cc1cccc(CN2C[C@@H]3OCCN(c4ccnc(N(C)C)n4)[C@@H]3C2)c1.O=C(O)C(F)(F)F,91.52%
12,O=C(O)C(F)(F)F.O=C(c1ccco1)N1CCOCC2(C1)CN(c1cccnc1)C(=O)CO2 (centres undefined),102.4%
13,CN(Cc1cccs1)C(=O)CN1CCCCC1Cn1cncn1 (centres undefined),-8.193%
14,COc1ccc2cc(C(=O)N3CC[C@H](CO)[C@H](O)C3)n(C)c2c1,-6.471%
15,COc1ccc(F)cc1C[S+]([O-])CC(=O)NCc1ccccc1C (centres undefined),4.028%
16,CCN1CCCC(c2c(-c3ccccc3)ncn2Cc2csc(N)n2)C1 (centres undefined),4.265%
17,CN(C)CCN1CCOCC2(CCN(Cc3ccc[nH]3)CC2)C1.O=C(O)C(F)(F)F.O=C(O)C(F)(F)F.O=C(O)C(F)(F)F,-10.04%
18,Cn1ccc(C(=O)NCc2ccccc2CN2CCCC2)cc1=O,88.78%
19,Cc1cnc(N2CCC3(CC2)CC(NS(C)(=O)=O)CO3)nc1 (centres undefined),-15.37%
20,CC1(C)[C@H](Cc2cc(CN3CCCCC3)on2)C[C@@H]1NC(=O)C1CC1,0.3573%
21,CC(NC(=O)Cc1cccs1)c1nnc2n1CCCCC2 (centres undefined),-4.411%
22,CC(C)NC(=O)N1CC[C@@H](N(C)C)[C@@H]1Cc1ccncc1.O=C(O)C(F)(F)F.O=C(O)C(F)(F)F,-7.431%

row,Structure (SMILES),Percent Effect
1,CCC(=O)N1CCC(NC2CCSCC2)C1 (centres undefined),-15.97%
2,CN(c1cccnc1N1CCCC1)S(=O)(=O)c1cnn(C)c1,8.889%
3,Cn1cnnc1SCc1cc2c(cc1Cl)OCO2,116.9%
4,CC(C)(CNC(=O)C1CCCN1S(C)(=O)=O)N1CCOCC1 (centres undefined),0.9982%
5,Cc1nnsc1C(=O)N1CCCC(c2nccn2Cc2cscn2)C1 (centres undefined),19.06%
6,N#Cc1cccc(Cl)c1NCCc1n[nH]c(=O)[nH]1,-15.54%
7,CCOC1CC2(CCN(CCO)CC2)c2ccc(C)cc21 (centres undefined),12.38%
8,CN(Cc1cccnc1)CC1CC12CCN(Cc1nccs1)CC2 (centres undefined),11.24%
9,Cc1c[nH]nc1C1CCCCN1C(=O)CC1(O)CCCCC1 (centres undefined),121.5%
10,O=C(Cc1cccs1)N1CCOCC1CO (centres undefined),-3.953%
11,CN(C)CCN1C[C@@H]2CN(C(=O)C3CC=CC3)C[C@@H]2C1=O,-2.917%
12,O=C1NCCO[C@H]2CN(C(=O)CCc3ccccc3Cl)CC[C@@H]12,-36.6%
13,c1ccc(-c2nc3c(c(NCc4nnc5n4CCC5)n2)CCNC3)cc1,90.53%
14,CCNc1ncc(C(=O)NCc2csc(-c3cnccn3)n2)cn1,-2.125%
15,CC(C)N1CCC2(CCCN(C(=O)c3cncn3C)C2)CC1.O=C(O)C(F)(F)F,0.429%
16,O=C(NCc1ccccn1)NCC(c1ccco1)N1CCCCC1 (centres undefined),12.69%
17,CCN(c1cccc(F)c1)S(=O)(=O)c1cc(C(=O)O)cc2c1CCC2,-8.987%
18,COC1COC2(CCN(C(=O)c3ccc4ccccc4c3)CC2)C1 (centres undefined),112.4%
19,O=C(NCc1cccs1)C1CCN(c2cc(-n3ccnc3)ncn2)CC1,-1.807%
20,CCCn1ncc(C(=O)N(C)Cc2n[nH]c3c2CCC3)c1C,-0.7404%
21,CS(=O)(=O)NC[C@@H]1OC[C@H]2CN(C(=O)c3ccccc3)CC[C@H]21,-5.092%
22,Cc1noc2nc(C3CCN(Cc4cccnc4)CC3)cc(C(F)F)c12.Cl,-9.901%

row,Structure (SMILES),Percent Effect
1,COCCNC(=O)Cn1nc(C(C)C)c2cnn(C(C)(C)C)c2c1=O,-0.4126%
2,O=S(=O)(N1CCCCCC1)N1CCc2sccc2C1,4.086%
3,CC(C)NC[C@H]1COCc2nc3cccnc3n21,-0.2965%
4,COCC1CN(C(=O)c2cccn2C)Cc2cnn(C)c21 (centres undefined),3.786%
5,Cc1nc(C)c(C)c(N2C[C@@H](CN3CCCN(C)CC3)[C@@H](CO)C2)n1,1.463%
6,COc1cccc(-c2noc(-c3ccc(NCC(C)O)nc3)n2)c1OC (centres undefined),-13.68%
7,CNC(=O)[C@@]12CCCN(c3ncccn3)[C@@H]1CN(C(=O)NC(C)C)C2,-11.1%
8,CO[C@@H]1CCN(S(=O)(=O)c2cccs2)[C@H]1Cc1ccccc1,7.736%
9,O=C(NCCc1ccn(-c2ccccc2)n1)N1CCC1,5.708%
10,CCN1CCC(CNC(=O)c2cc(Cl)c[nH]2)CC1,93.05%
11,O=C(CCNS(=O)(=O)c1cccnc1)N1CCOC(c2ccccc2)C1 (centres undefined),-17.46%
12,Cc1ncc(CNC(=O)N(C)C2CCN(c3ccccc3)C2=O)s1 (centres undefined),-4.731%
13,Cc1cc(NS(=O)(=O)c2c[nH]c3ncccc23)no1,-5.183%
14,O=C1N(Cc2cccc(F)c2F)CCCC1(O)CN1CCCOCC1 (centres undefined),-6.352%
15,Cc1ccc(N2CCc3ncnc(N(C)C)c3CC2)nn1,103.7%
16,COCC(=O)NS(=O)(=O)c1ccc(F)c(F)c1,-13.69%
17,Cc1ccccc1C(C(=O)N(Cc1cnn(C)c1)CC(C)C)N(C)C (centres undefined),-6.978%
18,O=C(NCc1nnc2n1CCCC2)c1ccc(C2CCCO2)s1 (centres undefined),101.2%
19,O=C1NC[C@@]2(C(=O)O)CN(Cc3cccc(OC4CCCC4)c3)C[C@@H]12,-26.72%
20,O=C(CCn1nc(-c2cccs2)oc1=O)Nc1cccc(F)c1,101.8%
21,CC(C)c1nccn1C1CCCN(C(=O)c2ccc(=O)n(C)n2)C1 (centres undefined),4.106%
22,COC(=O)CCC(=O)Nc1ccc(Br)c(C)n1,-4.996%

row,Structure (SMILES),Percent Effect
1,CC(NCc1ccc(-c2ccc(F)cc2)o1)c1nnc2n1CCC2 (centres undefined),11.28%
2,c1ccc2c(N3CCCCC3)cnnc2c1,-32.94%
3,CC(C)Cc1nc(CCn2ccc(=O)[nH]c2=O)n(-c2ccccn2)n1,0.8317%
4,Cc1cc(NS(=O)(=O)c2cnc3onc(C)c3c2)no1,-3.715%
5,CCc1[nH]ncc1C(=O)N1CCCN(Cc2cnn(C(C)C)c2)CC1,-9.524%
6,COCC1CN(Cc2cccc(C#N)c2)Cc2nccn2C1 (centres undefined),107.2%
7,CCS(=O)(=O)c1ccc(N2CCC(NC(=O)c3cnn(C)c3)CC2)cc1,0.7528%
8,CSCCC(O)C(=O)N1CCCN(Cc2ccc(F)cc2)CC1 (centres undefined),20.52%
9,CCCNC(=O)c1cc(Br)c2c(c1)OCCO2,-33.44%
10,Cc1cccnc1N1CCN(Cc2cc(O)c3cccc(F)c3n2)CC1,-4.875%
11,CCNc1cc2c(nn1)CCN(C(=O)c1ccnc(N(C)C)c1)C2,-3.48%
12,CC(C)(C)C(=O)N1C[C@H](c2ccsc2)[C@H]2CN(C3CCCC3)CC[C@H]21.Cl,191.9%
13,O=C(CCCc1ccccn1)N1CCSC2(CCCCC2)C1,-12.36%
14,c1nc2c(c(NC3CCc4ncnn4C3)n1)CCC2 (centres undefined),-6.936%
15,CCc1ccccc1OC1CN(CC2CCOC2)C1 (centres undefined),1.155%
16,COc1cccc(CNC(=O)c2nc3c(o2)CN(S(C)(=O)=O)C3)c1,-11.41%
17,Cc1cccc(CN2CCC(Cc3ccccc3F)CC2)n1,-1.449%
18,Cc1cc2c(cc1Cl)C=CC1(CCN(C(=O)N3CCOCC3)CC1)O2,95%
19,COC(=O)c1ccc(CNC2CC(=O)N(Cc3cccc(F)c3)C2)cc1 (centres undefined),2.767%
20,CC1(C(=O)N2CCOCC2)CN(Cc2ncc[nH]2)CCO1 (centres undefined),90.74%
21,CCN(C)C(=O)c1cccc(S(=O)(=O)NCCc2csc(N)n2)c1,-2.209%
22,Cc1ccccc1CSc1ncccc1C(=O)N(C)C,111%

row,Structure (SMILES),Percent Effect
1,Cc1noc(C)c1C(=O)NCc1cc[nH]n1,-8.617%
2,O=C(O)C(F)(F)F.c1cncc(COC2COC3(CCN(c4cnccn4)CC3)C2)c1 (centres undefined),8.045%
3,O=C(O)C(F)(F)F.c1coc(CN2CCn3c(COCC4CC4)nnc3C2)c1,-16.88%
4,O=C(Cc1ccccn1)N1CCN(C(=O)CC2CCCCC2)CC1,116.9%
5,CC(CCN(C)C)NC(=O)c1cccc(C(F)(F)F)c1F (centres undefined),5.139%
6,Cn1cc(C(=O)NC(Cn2cccn2)C(C)(C)C)cn1 (centres undefined),91.75%
7,CCc1ccc(C(=O)NC(C)c2ccc(S(C)(=O)=O)c(F)c2)o1 (centres undefined),2.681%
8,O=C(NCc1ccco1)c1ccc(N2CCOCC2)cc1,-7.738%
9,CO[C@@H]1CN(c2ccccc2)S(=O)(=O)[C@@]12CCN(S(C)(=O)=O)C2,80.67%
10,Cc1nc(C2CCCN(C(=O)c3cccc4c3OCO4)C2)no1 (centres undefined),12.92%
11,O=C(CN1CCCC(Cn2cncn2)C1)NCCOc1ccccc1 (centres undefined),-8.945%
12,O=C1CC2(CCN(c3nncs3)C2)CN1c1cccc(F)c1 (centres undefined),96.11%
13,O=C(NCC1CC1)C1CN(Cc2cccs2)Cc2ccnn2C1 (centres undefined),124.8%
14,COc1cccc2c1OCC(Cc1cnc(N)c(C)c1)C2 (centres undefined),43.69%
15,CCN(CC)S(=O)(=O)N1CCC(c2nccn2Cc2ccccn2)CC1,1.2%
16,Cc1n[nH]c(C)c1CNC(=O)NC1CCCN(c2ccccc2F)C1 (centres undefined),-5.16%
17,CCc1cc(O)n2nc(C3CCCN3C(=O)c3ccccn3)cc2n1 (centres undefined),131.2%
18,CCOC(C)c1nc(CN2CCC(NC(C)C)CC2)cs1 (centres undefined),9.562%
19,Cc1ccc(CNC2CCN(CCc3ccncc3)CC2)cc1C,2.941%
20,Cc1noc(C)c1C(=O)N1CCCN(Cc2cscn2)CC1,110.4%
21,O=c1[nH]c(NC2CCCC2)nc2nccc(-c3ccsc3)c12,-12.83%
